cytoskel mod = alters cytoskeleton assembly in HUVEC cells; HUVEC TNFa F-actin phalloidin imaging, high content; inhibition, % at 2 µM; 91,000 compounds, 0.18% hits; AID 836;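 active means inhibition above the batch mean plus 3 SD and confirmed as a hit by visual image inspection, cut at about 30% in these data, passing the limit was not always enough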
CYP2C19 inhib = blocks human cytochrome P450 2C19; P33261; CYP2C19 Supersomes, luciferin-H EGE luminescence, 30 min; 96,000 compounds, 21% hits; inhibition, % at 5 µM; AID 778;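 active means CYP2C19 inhibition above a set limit at 5 µM in the primary screen, cut at about 50% in these data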;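 further: plate controls were negative control wells for no effect and 2.5 mM tranylcypromine positive control for full effect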
Target sequence (P33261 whole entry, looked up): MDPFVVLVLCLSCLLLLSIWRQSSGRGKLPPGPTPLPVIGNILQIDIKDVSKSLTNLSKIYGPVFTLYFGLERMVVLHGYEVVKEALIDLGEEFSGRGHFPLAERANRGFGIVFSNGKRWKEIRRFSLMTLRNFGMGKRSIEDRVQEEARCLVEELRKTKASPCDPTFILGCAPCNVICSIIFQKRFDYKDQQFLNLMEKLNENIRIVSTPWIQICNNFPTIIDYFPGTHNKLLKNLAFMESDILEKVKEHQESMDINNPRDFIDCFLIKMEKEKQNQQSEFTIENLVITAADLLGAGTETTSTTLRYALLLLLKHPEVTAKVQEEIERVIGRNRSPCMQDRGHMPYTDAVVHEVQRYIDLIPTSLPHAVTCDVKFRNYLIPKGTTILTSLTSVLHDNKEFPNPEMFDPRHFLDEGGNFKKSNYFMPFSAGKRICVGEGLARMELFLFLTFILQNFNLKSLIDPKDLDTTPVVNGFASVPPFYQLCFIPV
CYP2C9 inhib = blocks human cytochrome P450 2C9. P11712. CYP2C9 Supersomes, luciferin-H conversion, luminescence. inhibition, % at 5 µM. 96,000 compounds, 20% hits;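 active means blocking of liver enzyme CYP2C9 beyond about 50% at 5 µM, limit read from the data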
CYP2C19 activ = activators of human cytochrome P450 2C19; AID 1025; recombinant CYP2C19, luciferin-H EGE luminescence; active compounds read high; 0 = fully inhibited enzyme, 1 = untreated enzyme; P33261; 96,000 tested, under 10 active; activation factor at 5 µM;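 active means activation factor of at least 2 at 5 µM in the primary screen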;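 further: 0 = wells with 2.5 mM tranylcypromine and 1 = vehicle-only wells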
CYP2C9 act = increases human cytochrome P450 2C9 activity | P11712 | 96,000 compounds, 1.4% hits | AID 1024 | activation factor at 5 µM | recombinant CYP2C9, luciferin-H conversion, luminescence; active compounds read high; factor 1 = untreated enzyme, 0 = blocked;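 active means activation factor of 2 or more for CYP2C9 at a 5 µM dose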;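 further: 0 = sulfaphenazole-blocked wells and 1 = vehicle-only wells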
E-sel TNF inh = TNF alpha driven E-selectin expression inhibition; 120,000 compounds, 0.71% hits; HUVEC TNFa-induced E-selectin immunofluorescence, high content; inhibition, % at 2 µM; AID 1246;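 active means inhibition above the batch mean plus 3 SD, and confirmed as a hit on visual image review, cut at about 43% in these data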;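 further: 0% = TNF-stimulated DMSO wells and 100% = unstimulated control wells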
An asterisk follows results filed as active. This is a sample that favours compounds with a hit; in the whole collection about 22% have one here.

COC(=O)c1[nH]c2ccc(Cl)cc2c1NC(=O)CN1CCC(C(N)=O)CC1 was read as cytoskel mod 1, CYP2C19 inhib 12, CYP2C9 inhib 9, CYP2C19 activ 0.9, CYP2C9 act 0.9 and E-sel TNF inh 2.
Screening COc1ccc(NC(=S)N(CCc2c(C)[nH]c3ccc(C)cc23)Cc2cccs2)cc1 returned E-sel TNF inh -12.
Cc1cccc(NC2=C(Cl)C(=O)OC2OC(=O)c2ccco2)c1 (configuration not stated) was read as E-sel TNF inh 15.
`Cc1ccsc1-c1nc(CSCC(=O)N2CCN(c3ccccc3)CC2)c(C)o1` gave cytoskel mod 2, CYP2C19 inhib 63*, CYP2C9 inhib 24, CYP2C19 activ 0.4, CYP2C9 act 0.8 and E-sel TNF inh -12.
For COc1ccc(N2CCN(C(=O)C(Cc3ccccc3)n3cccc3)CC2)cc1 (configuration not stated) the results were cytoskel mod 13, CYP2C19 inhib 93*, CYP2C9 inhib 76*, CYP2C19 activ 0.1, CYP2C9 act 0.2 and E-sel TNF inh 1.
Screening COc1cc(NC(=O)CCc2nc(-c3cccs3)no2)cc(OC)c1OC returned cytoskel mod 3, CYP2C19 inhib 27, CYP2C9 inhib 33, CYP2C19 activ 0.7, CYP2C9 act 0.7 and E-sel TNF inh -26.
Screening CN(c1ccc(OCC(=O)N2CCCCC2)cc1)S(=O)(=O)c1cccs1 returned CYP2C19 inhib 47, CYP2C9 inhib 69*, CYP2C19 activ 0.5, CYP2C9 act 0.3 and E-sel TNF inh -93.
Screening COc1ccc(Nc2ncnc3sc(-c4ccccc4)cc23)cc1 returned cytoskel mod -14, CYP2C19 inhib -15, CYP2C9 inhib -9, CYP2C19 activ 1.1, CYP2C9 act 1.1 and E-sel TNF inh 12.
For CCOC(=O)c1[nH]cc(-c2ccccc2)c1N1CCOCC1 the results were cytoskel mod 4, CYP2C19 inhib 93*, CYP2C9 inhib 31, CYP2C19 activ 0.1, CYP2C9 act 0.7 and E-sel TNF inh 7.
`CCOC(=O)c1c(NC(=O)CN2CCN(C(=O)c3ccco3)CC2)sc2c1CCCC2` gave cytoskel mod -5 and E-sel TNF inh 15.
For C[n+]1cn(/N=C/c2ccccc2)c2ccccc21 the results were E-sel TNF inh 9.
For Cc1cc(=O)c(C(=O)O)nn1-c1ccccc1 the results were E-sel TNF inh 3.
`N#Cc1cc(-c2ccccc2)cnc1Sc1ccccc1` gave CYP2C19 inhib 28, CYP2C9 inhib 78*, CYP2C19 activ 0.7 and CYP2C9 act 0.2.
Cn1cc(C(=O)c2ccc(F)cc2)cc1-c1nc2ccccc2n1C was read as cytoskel mod -4, CYP2C19 inhib 25, CYP2C9 inhib 37, CYP2C19 activ 0.8, CYP2C9 act 0.6 and E-sel TNF inh -3.
O=C(Nc1sc2c(c1C(=O)O)CCC2)c1cccs1 was read as cytoskel mod -12, CYP2C19 inhib 85*, CYP2C9 inhib 70*, CYP2C19 activ 0.2 and CYP2C9 act 0.3.
`Cc1ccccc1Nc1nc(N)nc(CSc2nnnn2-c2ccccc2)n1` gave cytoskel mod 18, CYP2C19 inhib 88*, CYP2C9 inhib 82*, CYP2C19 activ 0.1 and CYP2C9 act 0.2.
CCOc1cccc2sc(=NC(=O)c3ccc(S(=O)(=O)N4CCOCC4)cc3)n(C)c12 was read as cytoskel mod 8, CYP2C19 inhib 32, CYP2C9 inhib 56*, CYP2C19 activ 0.7 and CYP2C9 act 0.4.
`CCOc1cc(S(=O)(=O)Nc2ccc(CC)cc2)ccc1Cl` gave cytoskel mod -7, CYP2C19 inhib 46, CYP2C9 inhib 80*, CYP2C19 activ 0.5, CYP2C9 act 0.2 and E-sel TNF inh -10.
CN(C(=O)COc1cc(=O)n(C)c2ccccc12)c1ccc(Cl)cc1 was read as cytoskel mod 15, CYP2C19 inhib 39, CYP2C9 inhib 22, CYP2C19 activ 0.6, CYP2C9 act 0.8 and E-sel TNF inh -16.
Screening O=C(Cn1nc(Cc2ccncc2)c2ccccc2c1=O)N1CCN(C(=O)c2ccco2)CC1 returned cytoskel mod -10, CYP2C19 inhib 34, CYP2C9 inhib 64*, CYP2C19 activ 0.7 and CYP2C9 act 0.4.
`O=C(c1ccccc1C(=O)N1CCN(c2ccccc2F)CC1)N1CCN(c2ccccc2F)CC1` gave CYP2C19 inhib 70*, CYP2C9 inhib 89*, CYP2C19 activ 0.3, CYP2C9 act 0.1 and E-sel TNF inh -9.
For COc1ccc2c(=O)c3c(=O)n(Cc4ccco4)c(-c4cc(OC)c(OC)c(OC)c4)nc3oc2c1 the results were cytoskel mod -3 and E-sel TNF inh -12.
CCn1c(NCc2cccs2)nc2ccccc21 was read as cytoskel mod 27, CYP2C19 inhib 57*, CYP2C9 inhib -54, CYP2C19 activ 0.4, CYP2C9 act 1.5 and E-sel TNF inh -7.
`Cc1c(Cl)cccc1NC(=S)N1CCC(C(N)=O)(N2CCCCC2)CC1` gave E-sel TNF inh 16.
`COC(=O)/C=C1/SC(=NC(=O)c2ccccc2)NC1=O` gave E-sel TNF inh -24.
`CCC(=O)NCCCNc1nc2c(C)cccc2cc1C#N` gave E-sel TNF inh -17.
For COc1ccc(-n2c(SCC(=O)NCC3CCCO3)nc3n[nH]c(C)c3c2=N)cc1 (configuration not stated) the results were cytoskel mod -38, CYP2C19 inhib 21, CYP2C9 inhib 6, CYP2C19 activ 0.8 and CYP2C9 act 0.9.
Screening O=C(Nc1ccccc1-c1ccccc1)c1ccc(NC(=O)c2ccco2)cc1 returned cytoskel mod 4, CYP2C19 inhib 53*, CYP2C9 inhib 48, CYP2C19 activ 0.5, CYP2C9 act 0.5 and E-sel TNF inh 31.
`Cc1csc(NC(=O)c2sc3nc(-c4cccs4)ccc3c2N)n1` gave cytoskel mod 18, CYP2C19 inhib 59*, CYP2C9 inhib 81*, CYP2C19 activ 0.4, CYP2C9 act 0.2 and E-sel TNF inh -22.
`Cc1ccc2c(c1)c1cccc3c1n2CCN3CCC(N)=O` gave cytoskel mod -4, CYP2C19 inhib 31, CYP2C9 inhib 74*, CYP2C19 activ 0.7, CYP2C9 act 0.3 and E-sel TNF inh -1.
For O=C(CN(Cc1ccccc1)S(=O)(=O)c1ccccc1)N/N=C/c1ccccc1[N+](=O)[O-] the results were cytoskel mod 0, CYP2C19 inhib 42, CYP2C9 inhib 65*, CYP2C19 activ 0.6, CYP2C9 act 0.3 and E-sel TNF inh -8.
COc1cc(NC(=O)CSCc2cnn(-c3ccccc3)c2-n2cccc2)cc(OC)c1 was read as cytoskel mod -8 and E-sel TNF inh 2.
